43 compounds from PubChem BioAssay AID684 (PCMD, 2007) can be followed below.

About 95 (0.2%) of roughly 62,000 compounds were called active. No stated cut-off is given here; in the data, active means inhibition above about 20% (passing the limit was not always enough); inactive means the rest. For the sample, actives were picked, then their nearest neighbours and some compounds at random. Where a SMILES comes first, the peptide text is derived from it. [ ]: non-standard residue; d: D form. ξ: configuration not given here. ξV = CC(C)C(N)C(=O)O

Coagulation factor XII (Homo sapiens), sequence (P00748 20-372 limits assumed): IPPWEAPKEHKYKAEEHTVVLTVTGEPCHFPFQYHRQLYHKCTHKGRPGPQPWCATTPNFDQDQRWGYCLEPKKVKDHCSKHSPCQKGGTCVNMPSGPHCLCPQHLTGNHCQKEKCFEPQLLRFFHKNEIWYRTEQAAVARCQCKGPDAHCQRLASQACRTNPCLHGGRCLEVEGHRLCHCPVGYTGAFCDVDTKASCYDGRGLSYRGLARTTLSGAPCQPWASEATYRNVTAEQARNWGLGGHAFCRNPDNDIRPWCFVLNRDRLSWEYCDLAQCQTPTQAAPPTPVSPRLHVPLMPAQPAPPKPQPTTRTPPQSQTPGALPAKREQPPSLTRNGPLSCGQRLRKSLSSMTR
Coagulation factor XII (Homo sapiens), sequence (P00748 373-615 limits assumed): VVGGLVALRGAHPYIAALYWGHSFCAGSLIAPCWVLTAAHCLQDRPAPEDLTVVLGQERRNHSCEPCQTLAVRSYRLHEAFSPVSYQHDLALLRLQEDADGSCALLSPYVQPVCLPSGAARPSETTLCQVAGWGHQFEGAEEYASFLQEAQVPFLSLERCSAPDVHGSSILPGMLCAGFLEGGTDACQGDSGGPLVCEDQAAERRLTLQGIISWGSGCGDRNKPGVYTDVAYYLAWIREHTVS

This assay has as its target Coagulation factor XII (Homo sapiens) (UniProt P00748). Briefly: human factor XIIa inhibitors, primary screen, biochemical, pooled compound mixtures, fluorogenic substrate (AID 684).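 Further: 0% = enzyme without compound and 100% = no enzyme blank.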 The settings on record: purified FXIIa, at 5 µM, active compounds read high.
What is called inhibition is the change of the read-out against control, counted positive when it falls. `Brc1ccc(OCCn2ccnc2)cc1`: the inhibition is 10.3% (inactive).
Consider `Cc1nnc(SCc2cc(=O)[nH]c(N3CCN(Cc4ccccc4)CC3)n2)s1`, for which the inhibition was 2.33% (inactive).
With `Cc1ccc(S(=O)(=O)C2(S(=O)(=O)c3ccc(C)cc3)CCCC2)cc1` the figure was 5.75% (inactive); with `Cc1ccc(CN2C(=O)CCC2C(=O)NCCCN2CCCCC2C)cc1` (stereo not drawn), 5.07% (inactive); with `COCCNC(=O)c1ccccc1-c1nc(-c2ccccc2Cl)no1`, 6.16% (inactive).
Turning to `CCCOC(=O)c1[nH]c2c(c1C)C(=O)CC(c1cc(OC)c(OC)c(OC)c1)C2` (stereo not drawn), the inhibition was 3.98% (inactive).
On to `CC(=O)NCC(=O)N(C)C(C(=O)Nc1ccc2c(c1)OCCO2)c1ccccc1` (stereo not drawn), for which the inhibition was 16.7% (inactive).
Take `CCC(=O)N1CCN=C1SCc1ccc(F)cc1`: the inhibition was 11.4% (inactive).
With `COc1cccc(Nc2nnc(SCC(=O)N3CC(C)OC(C)C3)s2)c1` (stereo not drawn), the inhibition is -0.74% (inactive).
For `COCc1cc(C)nc(SCC(=O)Nc2cccc(C)c2)c1C#N`, the inhibition is 21.5% (active).
For `O=C(c1cc(-c2ccc(O)cc2)on1)N1CCCc2ccccc21`, the inhibition is 3.9% (inactive).
In the case of `COCc1cc(C)nc(Nc2cc(C)ccc2C)c1C#N`, the inhibition was 1.73% (inactive).
Under `CC(=O)NC(C(=O)NCC(N)=O)C(C)C` (stereo not drawn) (Ac-[ξV]-Gly-NH2) stands 1.26% (inactive); under `Clc1cccc(Cl)c1Cn1nnc(-c2cccs2)n1`, 2.33% (inactive).
Take `Cn1c(=NC(=O)C2CC2)sc2cc(F)cc(F)c21`: the inhibition is 6.96% (inactive).
Regarding `CC(c1ccco1)N(C(=O)c1ccc(S(=O)(=O)N2CCCCC2)cc1)c1ccccn1` (stereo not drawn), the inhibition is 12% (inactive).
As for `COC(=O)C(C)N(C#N)c1nc(C)nc(C)n1` (stereo not drawn), the inhibition was 9.14% (inactive).
Regarding `C/C(=C\C(=O)c1ccccc1)Nc1cccc(O)c1`, the inhibition was 2.12% (inactive).
Regarding `Cc1cc(=O)n2nc(N3CCCC3C(=O)NCCCN3CC(C)CC(C)C3)sc2n1` (stereo not drawn), the inhibition was -7.38% (inactive).
Regarding `Cc1cccc(CSc2nnc(Cn3c(=O)sc4ccccc43)n2C)c1`, the inhibition is 0.99% (inactive).
For `COC(=O)C1=C(C)Nc2ncnn2C1c1ccco1` (stereo not drawn), the inhibition was 15.1% (inactive).
With `Cc1ccn2cc(-c3nonc3C)cc2c1` the figure was 9.55% (inactive).
On to `c1ccc(CCC2=NCCn3cccc32)cc1`, for which the inhibition is 6.93% (inactive).
Regarding `Cc1cccc(C(=O)Nc2ccc(CC(=O)O)cc2)c1`, the inhibition is 3.19% (inactive).
As for `CSc1ccc(NC(=O)N2CC(C)OC(C)C2)cc1` (stereo not drawn), the inhibition was 7.45% (inactive).
With `COc1ccc(CC(NC(C)=O)C(=O)NC2CCN(C(=O)Nc3ccc(C#N)cc3)CC2)cc1OC` (stereo not drawn), the inhibition is -19% (inactive).
As to `CCOC(=O)c1cc2occc2n1CC(=O)N1CCN(C(=O)c2ccco2)CC1`, the inhibition is 9.63% (inactive).
On to `C=CCn1c(=O)c2ccccc2n2c(SCC(=O)N3CCCc4ccccc43)nnc12`, for which the inhibition is -6.74% (inactive).
With `CC(Sc1sc(=S)sc1SC(C)C(=O)O)C(=O)O` (stereo not drawn) the figure was 0.39% (inactive); with `CC(C)C[C@H](NC(=O)NCCc1ccc(Cl)cc1)C(=O)O`, 5.46% (inactive).
Turning to `CC(C)C(=O)Nc1c(C(=O)c2ccc(F)cc2)oc2ccccc12`, the inhibition is -2.16% (inactive).
With `C=CCNC(=O)CCCC(=O)NCC=C`, the inhibition was 0.65% (inactive).
In the case of `O=C1CCC(=O)N1CCOP1(=O)COc2ccccc2OC1`, the inhibition is 2.03% (inactive).
Take `O=C(CN1CCN(S(=O)(=O)/C=C/c2ccccc2)CC1)NC(=O)NCc1ccco1`: the inhibition was -1.11% (inactive).
With `COc1ccc(Cn2cccc(NC(=O)Nc3ccc(C#N)cc3)c2=O)cc1` the figure was 10.3% (inactive); with `COc1ccccc1NC(=O)c1ccc(C)s1`, -2.31% (inactive).
As for `Cc1ccccc1C(OCC(O)CN1CCCCC1CCO)c1ccccc1` (stereo not drawn), the inhibition was 4.15% (inactive).
On to `CC(C)Oc1ccc(C2NC(=O)NC2=O)cc1` (stereo not drawn), for which the inhibition was -16.2% (inactive).
With `O=C(NCc1cccnc1)c1cn(-c2ccccc2)nc1-c1cccs1` the figure was 5.99% (inactive).
As for `CCOC(=O)c1ccc(N2C(=O)CC(Sc3nc(O)c(CC)c(=O)[nH]3)C2=O)cc1` (stereo not drawn), the inhibition was -16.1% (inactive).
Under `Cn1c2c(c(=O)n(C)c1=O)CN(Cc1ccco1)CN2` stands -0.485% (inactive).
As to `COc1ccc(S(=O)(=O)N2CCCC(C(=O)Nc3ccc(NC(=O)c4ccccn4)cc3)C2)cc1` (stereo not drawn), the inhibition is 9.91% (inactive).
`CC1CCCC(NC(=O)CSc2nccn2C)C1C` (stereo not drawn): the inhibition is 4.17% (inactive).
